# This is a sample that favours compounds with a hit; in the whole collection about 21% have one here.
# HCMV antiviral: qHTS Assay for inhibitors of the human cytomegalovirus (HCMV); HFF cells, HCMV-luciferase reporter, 72 h; stronger effect = lower value; activity change, negative = inhibition, % at 57.5 µM; 4.5% of 410,000 active; AID 1259415, 2018; in the data active = activity change below about -60%; inconclusive = no clear call, values can overlap the other calls; inactive = above about -39%
#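 After 16 h attachment at 37C, HFF cells received test compound and HCMV-luciferase (1 PFU/cell); reporter luminescence read 72 h later, data normalized against buffer-only and known inhibitor Salinomycin.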
# HCV inh: qHTS Assay for Inhibitors of Hepatitis C Virus (HCV); Huh7.5.1 HCVcc-Cre infection, luciferase reporter, 44 h; Potency, µM (doses to about 41.8 µM), actives largely listed as inhibitors; 3.4% of 340,000 active
#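 Reporter virus HCVcc-Cre (~0.5 moi) infects cells exposed to compound; seeding density 1,000 cells/well with 4 h settling beforehand. Luminescence, 15 sec read, taken 44 h post-infection following a 15 min RT substrate incubation.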
# Shiga inhibitor: A qHTS for Small Molecule Inhibitors of Shiga Toxin. inhibition, % at 38.7 µM. 9.2% of 290,000 active. AID 2315, 2010. Vero cells, Shiga toxin protein synthesis inhibition reporter; in the data active = inhibition mostly above about 28%, no sharp cut-off; inactive = mostly below about 43%
# CHX counter: Cycloheximide Counterscreen for Small Molecule Inhibitors of Shiga Toxin; cell reporter, cycloheximide protein synthesis inhibition counterscreen; max response, %; 12% of 300,000 active; in the data active = max response mostly above about 13%, no sharp cut-off; inactive = mostly below about 14%; also: read at 38.3 µM for the half of the compounds with a filed dose
# Pf growth 48h: Primary qHTS for delayed death inhibitors of the malarial parasite plastid, 48 hour incubation | AID 504832, 2011 | P. falciparum luciferase growth in erythrocytes, 48 h | Potency, µM (highest dose often 28.7 µM), most hits filed as inhibitors | 5.9% of 310,000 active
#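 Here the parasites carry a stable luciferase gene and grow inside erythrocytes in Albumax-based RPMI medium with compound for one erythrocytic cycle. Activity is scored as loss of luminescent signal.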
# Pf growth 96h: Primary qHTS for delayed death inhibitors of the malarial parasite plastid, 96 hour incubation; 6.9% of 320,000 active; AID 504834, 2011; P. falciparum luciferase reporter growth, 96 h; Potency, µM (titrated, usually from 28.7 µM), hits mostly inhibitors
#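 96 h incubation, 37 C, 5% CO2, of luciferase-reporter P. falciparum-infected RBCs (2% hematocrit, 0.05% parasitemia final) with test compounds; endpoint luminescence.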
# Hits are given with their value; 0 = inactive; ? = inconclusive; - = no result given; [ ] = dose if it differs, or a comment. Unless noted, calls follow the shape of the dose curve; as a rule, active = well fitted inhibition curve with a large enough effect; inconclusive = small, poorly fitted or top-dose-only effect, or another doubt; inactive = no such curve, though single readings can be large or run the other way.
SMILES,HCMV antiviral,HCV inh,Shiga inhibitor,CHX counter,Pf growth 48h,Pf growth 96h
COc1ccc(/C=C\c2onc(C)c2S(=O)(=O)N2CCC(C(=O)Nc3ccc(C)cc3C)CC2)cc1,0,-,-,-,-,-
COC(=O)c1ccc(C(=O)OC)c(NC(=S)N2CCC(C)CC2)c1,0,0,0,0,0,7.4µM
COc1ccccc1N1CCN(c2nc(-c3ccc(C)cc3)nc3ccccc23)CC1,0,-,-,-,-,-
CCCN1CCN(CCCNC(=O)CN2C(=O)c3cccnc3Oc3ccc(C)cc32)CC1,0,0,0,0,0,0
N/C(=N\OC(=O)/C=C/c1ccccc1)c1ccc(Cl)cc1,0,0,0,15.5,0,?
COc1ccc(S(=O)(=O)N(C)C)cc1NC(=O)CSc1nncs1,0,0,0,0,0,0
Cc1cc(Nc2cccc(Cl)c2)n2ncnc2n1,0,0,0,0,0,1.7µM
CC(=O)NCCC(=O)Nc1cc(S(=O)(=O)N2CCCCC2)ccc1N1CCCCC1,0,0,-,-,1.2µM,1.2µM
Fc1ccc(Nc2nc(-c3ccncc3)nc3ccccc23)cc1,0,?,0,0,0,?
CCOC(=O)C(C)n1cnc2c(oc3ccccc32)c1=O (stereo not drawn),0,0,0,0,0,?
C=CC(=O)Oc1ccc(N2Cc3ccccc3C2=O)cc1,-,0,-,-,-,-
CCOc1ccc(C(=O)NC2CCN(C(=O)Nc3ccc(F)cc3)CC2)cc1,0,0,0,0,0,?
COC(=O)c1cccc(CSc2nnc(C)s2)c1,0,0,97,23,0,0
O=Cc1cn(Cc2ccccc2F)c2ccccc12,-92,0,0,0,0,0
CC1(C)Cc2ccccc2C2=NNC(=O)C2=N1,-102,?,0,0,?,0
Cc1cc(C)c(C(=O)N2CCCC(Nc3ccc(F)cc3)C2)o1 (stereo not drawn),0,0,0,0,0,0
CCc1ccc2oc(-c3ccc(NC(=O)c4cccc(Cl)c4Cl)cc3)nc2c1,-70,-,-,-,-,-
Nc1nnc(-c2ccc(F)cc2)s1,0,0,0,0,0,0
COc1ccc(/C=C/C(=O)NCCc2nc3ccccc3[nH]2)cc1,0,0,0,16,?,?
COC(=O)c1c(-c2cccs2)csc1NC(=O)c1cc(OC)cc(OC)c1,0,-,-,-,-,-
CCC(C)[C@H](NC(=O)[C@@H]1CSC2c3ccccc3C(=O)N21)C(=O)N1CCCCC1 (stereo partly drawn),0,0,0,0,?,?
O=C(Nc1ccc(Cl)cc1)Nc1nnc(CSc2ccc(Cl)cc2)s1,-85,?,0,0,0,?
COc1ccc(-c2cc(C)no2)cc1S(=O)(=O)N1CCOc2ccc(Cl)cc21,?,0,0,0,?,10µM
Nc1c(C(=O)Nc2cccc(F)c2)c2ccccn2c1C(=O)c1ccccc1,0,-,-,-,-,-
Clc1ccc(SCc2cc(N3CCOCC3)nc(-c3ccccn3)n2)cc1,-92.0,8.91µM,0,0,?,?
SMILES,HCMV antiviral,HCV inh,Shiga inhibitor,CHX counter,Pf growth 48h,Pf growth 96h
COc1ccc(OC)c(/C=C2\NC(=O)NC2=O)c1,-81,0,0,0,0,?
Cc1cc(C(=O)CSc2nnc(-c3ccco3)o2)c(C)n1C,0,11µM,-,-,-,-
O=C(OCC(=O)N1CCN(c2ccccc2)CC1)c1ccc(Cl)cc1[N+](=O)[O-],0,0,-,-,0,0
CCN(CC)c1ccc(C(=O)Nc2ccc3nc(N(CC)CC)cc(C)c3c2)cc1,-67.2,-,-,-,-,-
O=S(=O)(NCC1CCCO1)c1ccc(Cl)nc1 (stereo not drawn),0,0,0,0,0,0
O/N=C1/CCSc2ccccc21,0,0,0,0,0,0
O=C(NC(=S)Nc1ccccc1C(=O)O)c1ccc2ccccc2c1,0,0,0,15,0,0
CC(=O)c1ccc(NC(=S)N2c3ccccc3CC2C)cc1 (stereo not drawn),0,0,0,23,0,?
Cc1nnc(SC(C)C(=O)Nc2ncc(Cl)cc2Cl)n1Cc1ccccc1 (stereo not drawn),0,0,0,0,?,2.08µM
CCCCn1c(=O)c2oc3ccccc3c2n(Cc2cccc(C)c2)c1=O,0,-,-,-,-,-
COc1ccc(NC(=S)N2CCCC2)cc1,0,0,0,0,0,0
COC(=O)c1ccc(NC(=O)c2cc(S(=O)(=O)N3CCOCC3)cn2C)cc1,0,-,-,-,-,-
CCN1CCC(O)(/C=C/c2ccc(C(C)C)cc2)C(C(=O)/C=C/c2ccc(C(C)C)cc2)C1 (stereo not drawn),-61,7.9µM,-,-,-,-
CC(=O)N(C)C[C@@H]1Oc2ncc(C#Cc3ccc(F)cc3)cc2C(=O)N([C@@H](C)CO)C[C@H]1C,0,-,-,-,-,-
CCOc1ccc(C(=O)N2CCCC(c3nc(-c4cccs4)no3)C2)cc1 (stereo not drawn),0,?,33,28,0,0
CCC(=O)Oc1ccc2ccccc2c1CNC(=O)c1ccccc1,0,?,0,0,?,9.28µM
Cc1ccc(CS(=O)(=O)c2ncc(Cl)c(C(=O)Nc3nc4ccc(F)cc4s3)n2)cc1,-93.3,-,-,-,-,-
COc1ccc(C(NC(=O)CC(C)C)NC(=O)CC(C)C)cc1OC,0,0,0,0,0,10µM
O=C(c1ccc2c3c(cccc13)CC2)C1CCCN(Cc2ccccn2)C1 (stereo not drawn),?,?,0,0,2.3µM,0
CCCN(CCC)CCNC(=O)c1cc2c(-c3ccccc3F)nn(C)c2s1,0,?,0,0,3.3µM,0
Cc1cc2c(cc1S(=O)(=O)N(CCN(C)C)Cc1ccccc1)OCC(=O)N2,0,-,-,-,-,-
CSC1=NC(NCCCO)c2c(sc3c2CC(C)(C)OC3)N1 (stereo not drawn),0,0,0,0,?,9.28µM
COc1cc(C(=S)N2CCOCC2)cc(OC)c1O,0,0,0,0,0,0
COc1ccc(N=Cc2ccc(-c3ccccc3)o2)cc1,0,0,0,16,0,12µM
OCCC1CN(Cc2cnc(-c3ccccc3)s2)CCN1C1CCCC1 (stereo not drawn),-66,?,0,0,0,0
CNC(=O)[C@]1(C(F)(F)F)C[C@H](CCC2CCCCC2)CCCO1,-,-,0,0,-,-
CCOC(=O)CN(C(=O)COc1nc(-c2ccccc2)cc(C)c1C#N)c1cccc(OC)c1,0,?,0,0,7.4µM,12µM
COC(=O)c1cccc2c([N+](=O)[O-])c(NC(C)=O)cc(C(=O)OC)c12,0,-,-,-,-,-
Cc1cccc(C(=O)O[C@H]2[C@H](Cc3ccccc3)NS(=O)(=O)[C@H]3CC4C=C[C@]23O4)c1,0,0,-,-,-,-
